The text below walks through data of PubChem BioAssay (Tox21).

Records with an inconclusive call do not appear. Entries that show only a call come without a potency. The source made the active and inactive calls. Unless noted, calls come from the whole dose curve; as a rule, active = well fitted curve in the direction sought with a large enough effect in the repeat runs; inconclusive = weak or mixed curves; inactive = no such curve, though single readings can be large; an effect the other way counts as inactive or inconclusive.

Thyrotropin-releasing hormone receptor (Homo sapiens), sequence (P34981 whole entry, looked up): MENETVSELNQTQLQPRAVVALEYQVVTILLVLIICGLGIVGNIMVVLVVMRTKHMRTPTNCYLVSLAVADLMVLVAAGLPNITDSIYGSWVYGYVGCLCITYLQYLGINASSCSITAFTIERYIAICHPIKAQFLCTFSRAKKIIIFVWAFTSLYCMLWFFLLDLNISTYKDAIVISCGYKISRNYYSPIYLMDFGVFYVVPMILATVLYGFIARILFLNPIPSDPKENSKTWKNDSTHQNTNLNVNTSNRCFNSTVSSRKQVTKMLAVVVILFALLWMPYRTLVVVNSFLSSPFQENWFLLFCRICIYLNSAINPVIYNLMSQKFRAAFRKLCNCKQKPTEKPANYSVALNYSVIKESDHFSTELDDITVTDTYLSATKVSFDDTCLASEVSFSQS

The target in one assay is Thyrotropin-releasing hormone receptor (Homo sapiens) (UniProt P34981). As to the kind of experiment: qHTS assay to identify small molecule antagonists of the thyrotropin-releasing hormone receptor (TRHR) signaling pathway (AID 1346877; active = well fitted inhibition curve with a large enough effect in the repeat runs, not every such curve was filed as active). The settings on record: TRHR-HEK293, TRH-induced calcium fluorescence, antagonist mode; series mostly up to 51.3 µM. A digest of the protocol:
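TRHR-expressing HEK293 cells loaded with calcium dye for 2 h at 37 C; compounds pre-incubated 5 min at room temperature before TRH challenge at 1 nM final. Intracellular calcium fluorescence read kinetically for 3 min; 15 concentrations in triplicate.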
For orientation: qHTS replaces the single test concentration by a dilution series.
For `CC(C)c1cccc(O)c1`, the result was inactive.

As for `CCCCCCCCCCC1CO1` (stereo not drawn), the result was inactive.

`C=CCOc1nc(OCC=C)nc(OCC=C)n1`: the result was inactive.

A further assay has the same target. The assay is described as follows: qHTS assay to identify small molecule agonists of the thyrotropin-releasing hormone receptor (TRHR) signaling pathway (AID 1346891; calls by dose curve). The settings on record: TRHR-HEK293 calcium fluorescence, agonist mode; series mostly up to 57.6 µM. The procedure, abridged: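 Readout was intracellular calcium fluorescence in TRHR-Hek293 cells. Cells were incubated 18 h, dye-loaded 2 h at 37 °C, and treated with compound in agonist mode.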
As for `CC(C)=CC(=O)O`, the outcome was inactive.

Turning to `C=CCSCC1Nc2cc(Cl)c(S(N)(=O)=O)cc2S(=O)(=O)N1` (stereo not drawn), the result was inactive.

For the molecule `CC(C)COC(=O)c1ccccc1O`, the outcome was inactive.

Take `CCCCCCCCCCCCCCC`: the outcome was inactive.

Regarding `O=[N+]([O-])c1ccc(CCO)cc1`, the result was inactive.

In the case of `CCN(CC)S(=O)(=O)c1ccc(C(=O)O)cc1`, the result was inactive.

With `CCCCCCC(CCCCCCCCCCC(=O)OCC(COC(C)=O)OC(C)=O)OC(C)=O` (stereo not drawn), the result was inactive.

In the case of `NCC[C@H](O)C(=O)N[C@@H]1C[C@H](N)[C@@H](O[C@H]2O[C@H](CN)[C@@H](O)[C@H](O)[C@H]2O)[C@H](O)[C@H]1O[C@H]1O[C@H](CO)[C@@H](O)[C@H](N)[C@H]1O`, the activation was -0.0262% [at 0.218 µM] (inactive).

Take `NC(=O)c1ncn([C@@H]2O[C@H](CO)[C@@H](O)[C@H]2O)c1N`: the outcome was inactive.

Turning to `CCCc1ccccc1O`, the outcome was inactive.

As for `CO`, the result was inactive.

Regarding `C=CCOCC(O)CS(=O)(=O)O` (stereo not drawn), the outcome was inactive.

As to `Nc1ncnc2c1ncn2Cc1c(F)cccc1Cl`, the result was inactive.

On to `NC(=O)CCCCC1CCSS1` (stereo not drawn), for which the result was inactive.

For `CC(C)c1ccc2oc3nc(N)c(C(=O)O)cc3c(=O)c2c1`, the result was inactive.

`COC(=O)CCCCCCCCC(=O)OC`: the result was inactive.

As to `c1ccc(CCCc2ccccn2)cc1`, the outcome was inactive.

`O=C(O)c1ccc[n+]([O-])c1`: the result was inactive.

As to `NS(=O)(=O)c1cc2c(cc1Cl)NC(CSCc1ccccc1)=NS2(=O)=O`, the outcome was inactive.

Consider `c1ccc2cnncc2c1`, for which the result was inactive.

In the case of `CC1=CC(=O)CCC1`, the outcome was inactive.

Turning to `CN(C)N=Nc1ccccc1`, the outcome was inactive.

Regarding `NC(=S)Nc1cccc2ccccc12`, the activation is -0.377% [at 5.23 µM] (inactive).

For the molecule `CC(C)c1cccc(O)c1`, the result was inactive.

On to `CCCCCCCCCCC1CO1` (stereo not drawn), for which the result was inactive.

With `C=CCOc1nc(OCC=C)nc(OCC=C)n1`, the result was inactive.

Tested on in another assay: not listed separately
As to the kind of experiment: Human pregnane X receptor (PXR) small molecule agonists, qHTS cell viability counter screen (AID 1346977). Note: nearly all actives have a fitted effect of over 50% in size. The settings on record: PXR-Luc HepG2 viability, CellTiter-Fluor, 24 h; series mostly up to 92.4 µM. A digest of the protocol: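 In each well, the PXR reporter HepG2 line was checked for viability: CellTiter-Fluor reagent added 23hr post-dosing, fluorescence read after 1hr incubation at 37C.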
As to `CC(C)=CC(=O)O`, the Potency result was “inactive”.

For the molecule `O=C(O)c1ccccc1S`, the Potency entry was “inactive”.

As for `C=CCSCC1Nc2cc(Cl)c(S(N)(=O)=O)cc2S(=O)(=O)N1` (stereo not drawn), the Potency entry was “inactive”.

For `CCCCc1ccc(N)cc1`, the Potency entry was “inactive”.

On to `CC(C)COC(=O)c1ccccc1O`, for which the Potency entry is “inactive”.

Take `CCCCCCCCCCCCCCC`: the Potency result was “inactive”.

Consider `O=[N+]([O-])c1ccc(CCO)cc1`, for which the Potency entry is “inactive”.

In the case of `CCN(CC)S(=O)(=O)c1ccc(C(=O)O)cc1`, the Potency entry is “inactive”.

Turning to `Nc1ccn(C2CO[C@H](CO)O2)c(=O)n1` (stereo partly drawn), the Potency entry was “inactive”.

In the case of `COC(C(=O)O)c1ccccc1` (stereo not drawn), the Potency entry was “inactive”.

For `CCCCCCC(CCCCCCCCCCC(=O)OCC(COC(C)=O)OC(C)=O)OC(C)=O` (stereo not drawn), the Potency entry was “inactive”.

As to `NCC[C@H](O)C(=O)N[C@@H]1C[C@H](N)[C@@H](O[C@H]2O[C@H](CN)[C@@H](O)[C@H](O)[C@H]2O)[C@H](O)[C@H]1O[C@H]1O[C@H](CO)[C@@H](O)[C@H](N)[C@H]1O`, the activity change, negative = cytotoxicity is -0.464% [at 0.349 µM] (inactive).

With `NC(=O)c1ncn([C@@H]2O[C@H](CO)[C@@H](O)[C@H]2O)c1N`, the Potency result was “inactive”.

`CCCc1ccccc1O`: the Potency entry was “inactive”.

On to `CO`, for which the Potency entry was “inactive”.

As for `C=CCOCC(O)CS(=O)(=O)O` (stereo not drawn), the Potency result was “inactive”.

Consider `Nc1ncnc2c1ncn2Cc1c(F)cccc1Cl`, for which the Potency result was “inactive”.

As for `NC(=O)CCCCC1CCSS1` (stereo not drawn), the Potency result was “inactive”.

`CC(C)c1ccc2oc3nc(N)c(C(=O)O)cc3c(=O)c2c1`: the Potency entry was “inactive”.

Turning to `Fc1ccccc1-c1ccccc1`, the Potency result is “inactive”.

Take `CC(C)N1C(=O)c2ccccc2C1=O`: the Potency entry is “inactive”.

Turning to `O=S(=O)(O)c1ccccc1O`, the Potency result is “inactive”.

As to `COC(=O)CCCCCCCCC(=O)OC`, the Potency result is “inactive”.

For the molecule `c1ccc(CCCc2ccccn2)cc1`, the Potency entry was “inactive”.

As for `O=C(O)c1ccc[n+]([O-])c1`, the Potency entry is “inactive”.

As to `NS(=O)(=O)c1cc2c(cc1Cl)NC(CSCc1ccccc1)=NS2(=O)=O`, the Potency result was “inactive”.

Turning to `c1ccc2cnncc2c1`, the Potency entry was “inactive”.

`CC1=CC(=O)CCC1`: the Potency entry was “inactive”.

For the molecule `CN(C)N=Nc1ccccc1`, the Potency result was “inactive”.

On to `NC(=S)Nc1cccc2ccccc12`, for which the activity change, negative = cytotoxicity was -0.344% [at 8.39 µM] (inactive).

On to `CC(C)c1cccc(O)c1`, for which the Potency entry was “inactive”.

With `NC(N)=NS(=O)(=O)c1ccc(N)cc1`, the Potency entry is “inactive”.

For the molecule `CCCCCCCCN(C)CCCCCCCC`, the Potency entry was “inactive”.

As for `CC1(C)SC(C)(C)SC(C)(C)S1`, the Potency result is “inactive”.

For `NCCN1CCNC1=O`, the Potency result was “inactive”.

For `CCCCCCCCCCC1CO1` (stereo not drawn), the Potency entry is “inactive”.

On to `C=CCOc1nc(OCC=C)nc(OCC=C)n1`, for which the Potency result was “inactive”.

Tested on in a further assay: not listed separately
The assay is described as follows: Caspase-3/7 induction in HepG2 cells by small molecules, qHTS assay (AID 1346978). Note: nearly all actives have a fitted effect of over 15% in size. The settings on record: HepG2 caspase-3/7 activation, Caspase-Glo luminescence, 17 h; series mostly up to 92.4 µM. The procedure, abridged: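 Wild-type HepG2 cells (2,000/well) were settled 5 h at 37 C, 5% CO2, then exposed to compounds in DMSO for 17 h. Caspase-3/7 activity was read by luminescence 30 min after adding Caspase-Glo 3/7 reagent at room temperature.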
Turning to `CC(C)=CC(=O)O`, the outcome was inactive.

With `O=C(O)c1ccccc1S`, the molecule was called inactive.

`C=CCSCC1Nc2cc(Cl)c(S(N)(=O)=O)cc2S(=O)(=O)N1` (stereo not drawn): the molecule was classed as inactive.

Consider `CCCCc1ccc(N)cc1`, for which the call was inactive.

Turning to `CC(C)COC(=O)c1ccccc1O`, the outcome was inactive.

For the molecule `CCCCCCCCCCCCCCC`, the outcome was inactive.

With `O=[N+]([O-])c1ccc(CCO)cc1`, the outcome was inactive.

As for `CCN(CC)S(=O)(=O)c1ccc(C(=O)O)cc1`, the result was inactive.

With `Nc1ccn(C2CO[C@H](CO)O2)c(=O)n1` (stereo partly drawn), the molecule was called inactive.

Turning to `COC(C(=O)O)c1ccccc1` (stereo not drawn), the outcome was inactive.

In the case of `CCCCCCC(CCCCCCCCCCC(=O)OCC(COC(C)=O)OC(C)=O)OC(C)=O` (stereo not drawn), the result was inactive.

Turning to `NCC[C@H](O)C(=O)N[C@@H]1C[C@H](N)[C@@H](O[C@H]2O[C@H](CN)[C@@H](O)[C@H](O)[C@H]2O)[C@H](O)[C@H]1O[C@H]1O[C@H](CO)[C@@H](O)[C@H](N)[C@H]1O`, the caspase activation was -1.92% [at 0.349 µM] (inactive).

Turning to `NC(=O)c1ncn([C@@H]2O[C@H](CO)[C@@H](O)[C@H]2O)c1N`, the molecule was classed as inactive.

Consider `CCCc1ccccc1O`, for which the outcome was inactive.

With `CO`, the result was inactive.

`C=CCOCC(O)CS(=O)(=O)O` (stereo not drawn): the outcome was inactive.

In the case of `Nc1ncnc2c1ncn2Cc1c(F)cccc1Cl`, the molecule was called inactive.

Turning to `NC(=O)CCCCC1CCSS1` (stereo not drawn), the molecule was classed as inactive.

As to `CC(C)c1ccc2oc3nc(N)c(C(=O)O)cc3c(=O)c2c1`, the outcome was inactive.

On to `Fc1ccccc1-c1ccccc1`, for which the molecule was called inactive.

Regarding `CC(C)N1C(=O)c2ccccc2C1=O`, the molecule was classed as inactive.

Turning to `O=S(=O)(O)c1ccccc1O`, the call was inactive.

For the molecule `COC(=O)CCCCCCCCC(=O)OC`, the call was inactive.

For the molecule `c1ccc(CCCc2ccccn2)cc1`, the result was inactive.

On to `O=C(O)c1ccc[n+]([O-])c1`, for which the call was inactive.

Consider `NS(=O)(=O)c1cc2c(cc1Cl)NC(CSCc1ccccc1)=NS2(=O)=O`, for which the call was inactive.

Take `c1ccc2cnncc2c1`: the molecule was classed as inactive.

With `CC1=CC(=O)CCC1`, the result was inactive.

In the case of `CN(C)N=Nc1ccccc1`, the call was inactive.

On to `NC(=S)Nc1cccc2ccccc12`, for which the caspase activation is 1% [at 8.39 µM] (inactive).

As for `CC(C)c1cccc(O)c1`, the molecule was classed as inactive.

With `NC(N)=NS(=O)(=O)c1ccc(N)cc1`, the molecule was called inactive.

For `CCCCCCCCN(C)CCCCCCCC`, the result was inactive.

Regarding `CC1(C)SC(C)(C)SC(C)(C)S1`, the outcome was inactive.

As to `NCCN1CCNC1=O`, the result was inactive.

Consider `CCCCCCCCCCC1CO1` (stereo not drawn), for which the outcome was inactive.

Consider `C=CCOc1nc(OCC=C)nc(OCC=C)n1`, for which the outcome was inactive.
